Measurements taken from PubChem BioAssay AID651848 (The Scripps Research Institute Molecular Screening Center, 2012).
The other results are listed elsewhere or left out. Active and inactive are the calls of the source. No stated cut-off is given here; in the data, active means IC50 below about 10 µM; inactive means the rest.

Assay: PG9 anti-gp120 antibody binding compounds – biochemical, TR-FRET, HIV-1 gp120 antibody, dose response (AID 651848)
Conditions: TR-FRET PG9 antibody-gp120 binding inhibition

IC50, inactive:
Cc1cccc(Nc2nc3c(S(=O)(=O)c4ccccc4)nnn3c3ccccc23)c1C > 67 µM
COc1ccc(-c2c(C)nn3c(N4CCC(C(=O)N5CCCCC5)CC4)cc(C)nc23)cc1OC > 67 µM
O=C(Oc1ccccc1)Oc1ccc2c(c1)oc(=O)c1ccccc12 25.1 µM
O=C(Nc1nnc(-c2ccccc2F)s1)c1ccccc1F > 67.1 µM
COC(=O)C1=C(C)N(Cc2ccccc2C(F)(F)F)C(=NCc2ccc(OC)cc2)NC1c1cccc(C(F)(F)F)c1 (configuration not stated) > 67 µM
CC1(C)Cc2ccccc2-c2[nH]c(=S)[nH]c(=O)c21 > 67.1 µM
S=c1[nH]c2ccccc2c2ccccc12 44.6 µM
